Shiga inhibitor = Shiga toxin inhibition | Vero cells, Shiga toxin protein synthesis inhibition reporter | inhibition, % at 38.7 µM | hit rate 9.2% among 290,000; in the data active means inhibition mostly above about 28%, no sharp cut-off; inactive means mostly below about 43%; further: 0% is about no effect
NS1 inh = blocks influenza NS1 protein function | AID 2326 | Potency, µM (doses to about 46.1 µM), without a hit: top-dose activity, positive = more growth | hit rate 0.4% among 270,000; calls by dose curve; further: potency means the concentration at half of the fitted maximal effect; actives are rising curves; nearly all actives have a fitted effect of over 50% in size
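Growth recovery, yeast-based: influenza A NS1 expressed in S. cerevisiae causes slow growth, and suppressors are detected by OD600. The parent strain without NS1 is used as positive control.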
FBPA Giardia inh = blocks Giardia fructose-bisphosphate aldolase activity; Potency, µM (series often up to 59.6 µM), inactives show top-dose activity, negative = inhibition, hits mostly inhibitors; A8B2U2; purified Giardia FBPA; hit rate 0.71% among 290,000; AID 2451; further: potency means the concentration at half of the fitted maximal effect; on the % scale 0 is the no-effect control and ±100 the full control effect; nearly all actives have a fitted effect of over 55% in size
Target sequence (A8B2U2 whole entry, looked up): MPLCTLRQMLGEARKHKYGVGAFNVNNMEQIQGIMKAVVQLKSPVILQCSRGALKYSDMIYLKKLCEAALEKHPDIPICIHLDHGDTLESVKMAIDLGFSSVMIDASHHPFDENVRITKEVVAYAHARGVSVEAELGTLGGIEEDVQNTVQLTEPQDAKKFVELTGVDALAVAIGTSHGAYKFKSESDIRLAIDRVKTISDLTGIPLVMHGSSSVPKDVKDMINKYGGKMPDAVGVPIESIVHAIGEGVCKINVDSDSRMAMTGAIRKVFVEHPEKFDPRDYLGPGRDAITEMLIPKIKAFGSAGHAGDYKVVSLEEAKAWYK
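Giardia FBPA (40 nM reagent) was preincubated 10 min at RT with compound (up to 57.5 uM final), then substrate plus GAPDH/TPI/NAD/arsenate coupling system with diaphorase/resazurin was added; resorufin fluorescence (525/598 nm) was read after 20 min.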
Pf growth 96h = inhibits malaria parasite growth, 96 h. P. falciparum luciferase reporter growth, 96 h. Potency, µM (top dose mostly 28.7 µM), for the others: at the highest dose activity change, negative = inhibition, hits mostly inhibitors. hit rate 6.9% among 320,000; further: potency means the concentration at half of the fitted maximal effect; on the % scale 0 is the no-effect control and ±100 the full control effect
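Cell-based qHTS: luciferase-tagged P. falciparum in erythrocytes (2% hematocrit, 0.05% parasitemia final) incubated with compounds for 96 hours, 37 C, 5% CO2; luciferase detection reagent then added and luminescence measured.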
CHX counter = counter-screen for Shiga toxin inhibitors: cycloheximide protein synthesis inhibition | cell reporter, cycloheximide protein synthesis inhibition counterscreen | max response, % | hit rate 12% among 300,000; in the data active means max response mostly above about 13%, no sharp cut-off; inactive means mostly below about 14%; further: read at 38.3 µM for the half of the compounds with a filed dose; 0% is about no effect
Pf growth 48h = inhibits P. falciparum growth in the first generation, 48 h; P. falciparum luciferase growth in erythrocytes, 48 h; hit rate 5.9% among 310,000; Potency, µM (doses to about 28.7 µM), for inactives: at the highest dose activity change, negative = inhibition, actives largely listed as inhibitors; AID 504832; further: potency means the concentration at half of the fitted maximal effect; on the % scale 0 is the no-effect control and ±100 the full control effect
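A one-generation exposure of luciferase-tagged malaria parasites in RPMI 1640/Albumax erythrocyte culture, 37 C and 5% CO2. Inhibition is inferred from decreased luminescence after adding detection reagent.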
Starred values were filed as active, the others as inactive; [ ] = dose if it differs, or a comment. Sampled rows, rich in hits. Any-hit rate of the full collection: about 21%. Unless noted, the call rests on the fitted dose curve; in most records, active means well fitted curve in the direction sought with a large enough effect; inconclusive means small, poorly fitted or top-dose-only effect, or another doubt; inactive means no such curve, though single readings can be large; an effect the other way counts as inactive or inconclusive.

C#CCOCCOCCOCCNc1nc(N2CCN(C(=O)[C@H](CCCCN)n3cc(C(N)CO)nn3)CC2)nc(N2CCN(C(=O)[C@H](CCC(=O)O)n3cc(C(N)CC(C)C)nn3)CC2)n1 (stereo partly drawn) was read as Shiga inhibitor -4.8, NS1 inh 0.0%, FBPA Giardia inh -12.2%, Pf growth 96h 108.3%, CHX counter 4.3 and Pf growth 48h 51.0%.
`CN(C)c1ccc(/C=N\NC(=O)c2ccc(Cn3cc(Cl)cn3)cc2)cc1` gave Shiga inhibitor -3.6, NS1 inh -24.6%, FBPA Giardia inh 3.6%, Pf growth 96h 0.4%, CHX counter -1.7 and Pf growth 48h -8.7%.
Cc1ccc(NC(=O)Nc2ccc([N+](=O)[O-])cc2)nc1 was read as Shiga inhibitor 22.0, FBPA Giardia inh 2.1%, Pf growth 96h 75.8%, CHX counter 6.8 and Pf growth 48h 11.6%.
NC(N)=N/N=C/c1cccc([N+](=O)[O-])c1O was read as Shiga inhibitor -2.9, NS1 inh -36.6%, FBPA Giardia inh 15.5%, Pf growth 96h -14.7%, CHX counter 6.3 and Pf growth 48h inconclusive.
COC(=O)c1cccc(NC(=S)NCc2ccc(F)cc2)c1 was read as Shiga inhibitor 1.6, FBPA Giardia inh -4.4%, Pf growth 96h inconclusive, CHX counter -2.8 and Pf growth 48h 24.6%[5.75 µM].
CN1CCN(C(=O)c2ccccc2NC(=O)c2ccccc2Br)CC1 was read as Shiga inhibitor -9.9, NS1 inh 8.6%, Pf growth 96h -80.3%, CHX counter 0.9 and Pf growth 48h -1.5%.
For CCN(CC(=O)Nc1c(F)cccc1F)C(=O)CNC(=O)c1ccc(C)s1 the results were Shiga inhibitor 65.2*, NS1 inh -35.0%, Pf growth 96h 46.5%, CHX counter 51.2* and Pf growth 48h 91.2%.
For Cc1ccc(C(=O)NNC(=O)c2ccc(C)cc2)cc1 the results were Shiga inhibitor 20.3, FBPA Giardia inh 6.0%, Pf growth 96h 6.8%, CHX counter 16.4 and Pf growth 48h 28.1%.
For CCOC(=O)CN(C)C(=O)CCc1nnc(-c2ccsc2)o1 the results were Shiga inhibitor -7.4, NS1 inh 11.5%, FBPA Giardia inh 17.3%, Pf growth 96h inconclusive, CHX counter -3.4 and Pf growth 48h -23.9%.
For O=C(NCCc1ccccc1)c1cnc2ccccc2n1 the results were Shiga inhibitor 105.6*, NS1 inh -9.0%, FBPA Giardia inh 9.1%, Pf growth 96h inconclusive, CHX counter 32.1* and Pf growth 48h 145.8%.
Screening c1ccc(Cc2ccc(OCCN3CCOCC3)cc2)cc1 returned Shiga inhibitor 55.3*, NS1 inh -16.7%, FBPA Giardia inh inconclusive, Pf growth 96h 50.0%, CHX counter 21.0* and Pf growth 48h 6.7%.
For Cc1ccc(S(=O)(=O)Nc2ccc(C(=O)NCCCn3ccnc3)cc2)cc1[N+](=O)[O-] the results were Pf growth 96h inconclusive and Pf growth 48h 27.4%.
`S=C(NCCc1ccccn1)Nc1ccc(Cl)c(Cl)c1` gave Shiga inhibitor 41.5*, NS1 inh 7.0%, FBPA Giardia inh -1.3%, Pf growth 96h inconclusive, CHX counter 1.6 and Pf growth 48h -5.6%.
Screening O=C(O)C1CCCN1c1ncnc2c1oc1ccccc12 (stereo not drawn) returned Shiga inhibitor 49.3*, NS1 inh -5.6%, FBPA Giardia inh 2.7%, CHX counter 43.2* and Pf growth 48h 47.6%.
Screening C/C(=N\Nc1ccc([N+](=O)[O-])cc1)c1ccc2c(c1)OCO2 returned Shiga inhibitor 80.5*, FBPA Giardia inh -5.1%, Pf growth 96h 119.4%, CHX counter 30.0* and Pf growth 48h 92.0%.
For CC(=O)c1nn(-c2cccc(Br)c2)cc1C(=O)c1ccco1 the results were Shiga inhibitor 24.2, NS1 inh 5.0%, FBPA Giardia inh 1.8%, Pf growth 96h -16.5%, CHX counter -1.4 and Pf growth 48h -2.8%.
CCOCCc1nnc(NC(=O)CCC2CCCCC2)s1 was read as Shiga inhibitor 27.0, NS1 inh -4.2%, FBPA Giardia inh 0.8%, Pf growth 96h 8.3%, CHX counter -3.5 and Pf growth 48h -3.8%.
For Cc1cc(C)nc(/N=C2/NC(=O)CS2)n1 the results were Shiga inhibitor -5.8, NS1 inh -5.5%, FBPA Giardia inh -14.6%, Pf growth 96h inconclusive, CHX counter 1.8 and Pf growth 48h 20.4%.
`Cc1ccccc1Nc1ccc2nonc2c1[N+](=O)[O-]` gave Shiga inhibitor -2.8, NS1 inh 4.3%, FBPA Giardia inh 2.0%, Pf growth 96h 6.57µM*, CHX counter -1.7 and Pf growth 48h 12.2%.
`CCOc1cc2c(cc1OCC)-n1cccc1C(c1ccc(C)cc1C)NC2` (stereo not drawn) gave Shiga inhibitor -2.5, NS1 inh -2.7%, FBPA Giardia inh -1.1%, Pf growth 96h -11.4%, CHX counter 0.5 and Pf growth 48h inconclusive.
`Cc1ccccc1Nc1oc(-c2ccccc2)nc1CCc1ccccc1` gave FBPA Giardia inh -0.6%.
Screening Cc1ccc(NC(=O)Nc2cccnc2)cc1NC(=O)Nc1cccnc1 returned Shiga inhibitor 64.2, NS1 inh 1.1%, FBPA Giardia inh -0.4%, Pf growth 96h inconclusive, CHX counter 24.1* and Pf growth 48h 9.28µM*.
`O=C1c2ccccc2C(=O)N1CCSc1ncn[nH]1` gave Shiga inhibitor 11.7, NS1 inh -3.9%, FBPA Giardia inh -20.0%, Pf growth 96h 5.4%, CHX counter 6.5 and Pf growth 48h 10.4%.
FC(F)(F)c1cc(-c2ccccc2)nc2ncnn12 was read as Shiga inhibitor -1.0, NS1 inh 2.6%, FBPA Giardia inh 1.2%, Pf growth 96h 25.1%, CHX counter -1.9 and Pf growth 48h inconclusive.
`COC(=O)c1ccc(-n2ccnc2)cc1` gave Shiga inhibitor -12.2, FBPA Giardia inh 7.3%, Pf growth 96h 6.8%, CHX counter 11.3 and Pf growth 48h 44.6%.
`C/C(=N\NC(=O)c1cc(-c2cccc(OC(C)C)c2)nc2ccccc12)c1cccnc1` gave Shiga inhibitor 31.6, NS1 inh 13.4%, FBPA Giardia inh -4.5%, Pf growth 96h 13.1µM*, CHX counter 32.2 and Pf growth 48h inconclusive.
`CCCCc1cc(=O)oc2cc(C)cc(OC(C)C(=O)NCc3ccncc3)c12` (stereo not drawn) gave Shiga inhibitor -3.7, NS1 inh -18.9%, Pf growth 96h inconclusive, CHX counter -2.7 and Pf growth 48h inconclusive.
CC(C)(c1ccccc1)c1ccc(OCc2ccc(C(=O)O)o2)cc1 was read as Pf growth 96h 57.9% and Pf growth 48h 69.9%.
